PubChem BioAssay AID1159580 (chemical genetic matrix, 2015)
The whole screen tested about 5,500 compounds, of which about 2,000 (36%) were called active. Roughly 18% stayed inconclusive and do not appear here. Rule as the data show it: active = normalized growth mostly below about 0.91 (no sharp cut-off); inconclusive = no clear call, values can overlap the other calls; inactive = mostly above about 0.92. This is one part of the list.

Assay: chemical genetic growth profiling, strain panel (AID 1159580);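 also: tested at 20 µM; growth read once vehicle control cultures reached saturation at 30 °C; 1 = growth at the plate median or of vehicle wells; lower values mean less growth of the strain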
Conditions: growth OD
[1] = S. cerevisiae deletion strains, locus YDL101C, strain DUN1, active compounds read low
[2] = S. cerevisiae deletion strains, locus YHR030C, strain SLT2, active compounds read low

Measured: normalized growth

Cc1cccc(NC(=S)NNC(=O)CSCc2cccc3ccccc23)c1
inactive: S. cerevisiae deletion strains, locus YAR019C, strain CDC15, active compounds read low 0.986 | S. cerevisiae deletion strains, locus YBL105C, strain PKC1, active compounds read low 0.988 | S. cerevisiae deletion strains, locus YBR135W, strain CKS1, active compounds read low 0.999 | S. cerevisiae deletion strains, locus YBR136W, strain MEC1, active compounds read low 0.974 | S. cerevisiae deletion strains, locus YBR160W, strain CDC28, active compounds read low 1 | S. cerevisiae deletion strains, locus YDL017W, strain CDC7, active compounds read low 0.987 | S. cerevisiae deletion strains, locus YDL028C, strain MPS1, active compounds read low 0.984 | [1] 0.975 | S. cerevisiae deletion strains, locus YDL108W, strain KIN28, active compounds read low 0.982 | S. cerevisiae deletion strains, locus YDL132W, strain cdc53, active compounds read low 0.989 | S. cerevisiae deletion strains, locus YDL214C, strain PRR2, active compounds read low 0.904 | S. cerevisiae deletion strains, locus YDR052C, strain DBF4, active compounds read low 1 | S. cerevisiae deletion strains, locus YDR054C, strain cdc34, active compounds read low 0.983 | S. cerevisiae deletion strains, locus YDR226W, strain ADK1, active compounds read low 0.988 | S. cerevisiae deletion strains, locus YDR477W, strain SNF1, active compounds read low 0.924 | S. cerevisiae deletion strains, locus YER123W, strain YCK3, active compounds read low 0.851 | S. cerevisiae deletion strains, locus YER133W, strain GLC7, active compounds read low 0.906 | S. cerevisiae deletion strains, locus YFL009W, strain cdc4, active compounds read low 0.99 | S. cerevisiae deletion strains, locus YFL029C, strain CAK1, active compounds read low 0.983 | S. cerevisiae deletion strains, locus YFR003C, strain YPI1, active compounds read low 0.982 | S. cerevisiae deletion strains, locus YFR019W, strain FAB1, active compounds read low 0.965 | S. cerevisiae deletion strains, locus YFR028C, strain CDC14, active compounds read low 0.99 | S. cerevisiae deletion strains, locus YGR040W, strain KSS1, active compounds read low 0.904 | S. cerevisiae deletion strains, locus YGR052W, strain FMP48, active compounds read low 0.992 | S. cerevisiae deletion strains, locus YGR092W, strain DBF2, active compounds read low 0.865 | [2] 0.997 | S. cerevisiae deletion strains, locus YHR079C, strain IRE1, active compounds read low 0.992 | S. cerevisiae deletion strains, locus YHR082C, strain KSP1, active compounds read low 0.983 | S. cerevisiae deletion strains, locus YHR205W, strain SCH9, active compounds read low 0.963 | S. cerevisiae deletion strains, locus YIL147C, strain SLN1, active compounds read low 0.972 | S. cerevisiae deletion strains, locus YJL095W, strain BCK1, active compounds read low 0.995 | S. cerevisiae deletion strains, locus YJL128C, strain PBS2, active compounds read low 0.96 | S. cerevisiae deletion strains, locus YJL157C, strain FAR1, active compounds read low 0.881 | S. cerevisiae deletion strains, locus YJR016C, strain ILV3, active compounds read low 0.984 | S. cerevisiae deletion strains, locus YJR066W, strain TOR1 (second series), active compounds read low 0.866 | S. cerevisiae deletion strains, locus YJR066W, strain TOR1, active compounds read low 0.981 | S. cerevisiae deletion strains, locus YKL048C, strain ELM1, active compounds read low 0.991 | S. cerevisiae deletion strains, locus YKL067W, strain YNK1, active compounds read low 0.914 | S. cerevisiae deletion strains, locus YKL101W, strain HSL1, active compounds read low 0.929 | S. cerevisiae deletion strains, locus YKL193C, strain SDS22, active compounds read low 0.989 | S. cerevisiae deletion strains, locus YKL203C, strain TOR2, active compounds read low 0.989 | S. cerevisiae deletion strains, locus YLR113W, strain HOG1, active compounds read low 0.962 | S. cerevisiae deletion strains, locus YLR133W, strain CKI1, active compounds read low 0.948 | S. cerevisiae deletion strains, locus YLR403W, strain SFP1, active compounds read low 0.909 | S. cerevisiae deletion strains, locus YML070W, strain DAK1, active compounds read low 0.912 | S. cerevisiae deletion strains, locus YMR001C, strain CDC5, active compounds read low 0.988 | S. cerevisiae deletion strains, locus YMR205C, strain PFK2 (second series), active compounds read low 0.943 | S. cerevisiae deletion strains, locus YMR277W, strain FCP1, active compounds read low 0.988 | S. cerevisiae deletion strains, locus YNL006W, strain LST8, active compounds read low 0.986 | S. cerevisiae deletion strains, locus YNL020C, strain ARK1, active compounds read low 0.925 | S. cerevisiae deletion strains, locus YNL161W, strain CBK1, active compounds read low 0.984 | S. cerevisiae deletion strains, locus YNL183C, strain NPR1, active compounds read low 0.996 | S. cerevisiae deletion strains, locus YNL207W, strain RIO2, active compounds read low 0.983 | S. cerevisiae deletion strains, locus YNL222W, strain SSU72, active compounds read low 0.991 | S. cerevisiae deletion strains, locus YNL307C, strain MCK1 (second series), active compounds read low 0.922 | S. cerevisiae deletion strains, locus YOL078W, strain AVO1, active compounds read low 0.988 | S. cerevisiae deletion strains, locus YOL136C, strain PFK27, active compounds read low 0.925 | S. cerevisiae deletion strains, locus YOR061W, strain CKA2, active compounds read low 0.904 | S. cerevisiae deletion strains, locus YOR119C, strain RIO1, active compounds read low 0.965 | S. cerevisiae deletion strains, locus YOR231W, strain MKK1, active compounds read low 0.982 | S. cerevisiae deletion strains, locus YOR329C, strain SCD5, active compounds read low 0.981 | S. cerevisiae deletion strains, locus YPL031C, strain PHO85, active compounds read low 0.904 | S. cerevisiae deletion strains, locus YPL153C, strain RAD53, active compounds read low 0.91 | S. cerevisiae deletion strains, locus YPL204W, strain HRR25, active compounds read low 0.914 | S. cerevisiae deletion strains, locus YPL209C, strain IPL1, active compounds read low 0.983 | S. cerevisiae deletion strains, locus YPL256C, strain CLN2, active compounds read low 1.01 | S. cerevisiae deletion strains, locus YPR025C, strain CCL1, active compounds read low 0.99 | S. cerevisiae deletion strains, locus YPR106W, strain ISR1, active compounds read low 0.99 | S. cerevisiae deletion strains, locus YPR111W, strain DBF20, active compounds read low 0.99 | S. cerevisiae deletion strains, strain NNK1, active compounds read low 0.982 | S. cerevisiae deletion strains, strain TSCII, active compounds read low 0.988

O=C(CSCc1cccc2ccccc12)NNC(=S)Nc1ccccc1Cl
active: S. cerevisiae deletion strains, locus YEL061C, strain CIN8, active compounds read low 0.813 | S. cerevisiae deletion strains, locus YKL190W, strain CNB1, active compounds read low 0.844 | S. cerevisiae deletion strains, locus YLR039C, strain RIC1, active compounds read low 0.588 | S. cerevisiae deletion strains, locus YLR085C, strain ARP6, active compounds read low 0.679 | S. cerevisiae deletion strains, locus YLR262C, strain YPT6, active compounds read low 0.623 | S. cerevisiae deletion strains, locus YML094W, strain GIM5, active compounds read low 0.857 | S. cerevisiae deletion strains, locus YNL298W, strain CLA4 (second series), active compounds read low 0.564 | S. cerevisiae deletion strains, locus YNR030W, strain Alg12, active compounds read low 0.63 | S. cerevisiae deletion strains, locus YOL006C, strain TOP1, active compounds read low 0.365 | S. cerevisiae deletion strains, locus YPL241C, strain CIN2, active compounds read low 0.648 | S. cerevisiae strains, strain wild type, active compounds read low 0.765
inactive: S. cerevisiae deletion strains, locus YAL013W, strain DEP1, active compounds read low 0.969 | S. cerevisiae deletion strains, locus YBR229C, strain ROT2, active compounds read low 0.991 | S. cerevisiae deletion strains, locus YCL061C, strain MRC1, active compounds read low 0.971 | [1] 0.987 | S. cerevisiae deletion strains, locus YDR150W, strain NUM1, active compounds read low 0.933 | S. cerevisiae deletion strains, locus YGR078C, strain PAC10, active compounds read low 0.984 | [2] 0.728 | S. cerevisiae deletion strains, locus YHR087W, strain rtc3, active compounds read low 1.02 | S. cerevisiae deletion strains, locus YJR043C, strain POL32, active compounds read low 0.986 | S. cerevisiae deletion strains, locus YJR075W, strain HOC1, active compounds read low 0.984 | S. cerevisiae deletion strains, locus YLR058C, strain SHM2 (second series), active compounds read low 0.978 | S. cerevisiae deletion strains, locus YMR219W, strain ESC1, active compounds read low 0.988 | S. cerevisiae deletion strains, locus YMR263W, strain SAP30, active compounds read low 0.955 | S. cerevisiae deletion strains, locus YNL153C, strain GIM3, active compounds read low 0.958 | S. cerevisiae deletion strains, locus YNL322C, strain KRE1, active compounds read low 0.996 | S. cerevisiae deletion strains, locus YPL055C, strain LGE1, active compounds read low 0.903 | S. cerevisiae deletion strains, locus YPR135W, strain CTF4, active compounds read low 0.793
